# The supplement of paper PMC8728848
# This excerpt belongs to a sample that is enriched for the strongest signals.
# B1: CaSRK1 (Capsicum annuum) (protein)
# chain: MALCKIFPFAFILLSCSCYLISGQRFDYPTANLSTTWINSVSAPHSIDYTDGSRIRAILLRGTFGPRYACGFYCNGNCESYLFAIFIVQTNSASQITSPAIGFPQVVWSANRNNPVKINSTLQLTAEGDLVLRDADGTLAWSTNTAGKSVAGLSLTDEGNLALFDSKNATVWQSFDHPTDALVPGQKLVPGMKLTASVSRTNWTAGGLFALSAIDNGLVAFVESNPPQKYFEASVGGSNTSGGSNYVKYLNGSLTLFTHSADTTELILISITPASSAQYMKLESNGHLKVYEWTSRGWREVDDLLTGFRGECNYPTVCGRYGICTMGQCSCPTSSSSRTYFRPIDVRRPSLGCSEVTKLTCQNTKKHSPLEVEDVDYFAFKAGISDTDLNTCKRACLEKCSCKAAFFRSGLNSSRTRGDCYLPTEIFSIMNNEKDRTRYDSVAFIKVQV
# Legend:
# Test in all cases: glycan array binding signal (z-score within array); higher = stronger binding
# Details in all cases: glycan notation: IUPAC condensed, linker removed
# [1] = molecular target: Fuc(a1-2)Gal(b1-3)[Fuc(a1-4)]GlcNAc
# Method in brief: (§1)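 Glycan array data were curated from 3228 arrays in the Consortium for Functional Glycomics database and kept only where the protein sequence was available. Glycan names were converted to IUPAC-condensed notation, and columns mapping to the same glycan were averaged. The binding signal is a within-array Z-score, averaged across arrays of the same protein sequence at different concentrations or buffers and across linkers. Negative Z-scores can be read as non-binding.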
# [2] = molecular target: Fuc(a1-2)Gal6S(b1-3)GlcNAc6S
# Method in brief: as §1
# [3] = molecular target: Fuc(a1-2)[Gal(a1-3)]Gal(b1-3)GlcNAc
# Method in brief: as §1
# [4] = molecular target: Fuc(a1-2)[Gal(a1-3)]Gal(b1-3)GlcNAc(b1-2)Man(a1-3)[Fuc(a1-2)[Gal(a1-3)]Gal(b1-3)GlcNAc(b1-2)Man(a1-6)]Man(b1-4)GlcNAc(b1-4)GlcNAc
# Method in brief: as §1
# [5] = molecular target: Fuc(a1-3)[Gal(b1-4)]Glc6S
# Method in brief: as §1
# [6] = molecular target: Fuc(a1-3)[Gal(b1-4)]GlcNAc(b1-3)Gal(b1-4)[Fuc(a1-3)]GlcNAc
# Method in brief: as §1
# [7] = molecular target: Fuc(a1-3)[Gal(b1-4)]GlcNAc6S
# Method in brief: as §1
# [8] = molecular target: Gal(a1-3)Fuc(a1-2)Gal(b1-4)GlcNAc(b1-3)[Gal(a1-3)Fuc(a1-2)Gal(b1-4)GlcNAc(b1-6)]GalNAc
# Method in brief: as §1
# [9] = molecular target: Gal(a1-3)Gal(b1-3)GlcNAc
# Method in brief: as §1
# [10] = molecular target: Gal(b1-3)GalNAc
# Method in brief: as §1
# [11] = molecular target: Gal(b1-3)GalNAc(a1-3)[Fuc(a1-2)]Gal(b1-4)Glc
# Method in brief: as §1
# [12] = molecular target: Gal(b1-3)GlcNAc(b1-2)Man
# Method in brief: as §1
# [13] = molecular target: Gal(b1-3)[Fuc(a1-4)]GlcNAc(b1-2)Man(a1-3)[Gal(b1-3)[Fuc(a1-4)]GlcNAc(b1-2)Man(a1-6)]Man(b1-4)GlcNAc(b1-4)[Fuc(a1-6)]GlcNAc
# Method in brief: as §1
# [14] = molecular target: Gal(b1-3)[Neu5Ac(a2-6)]GalNAc
# Method in brief: as §1
# [15] = molecular target: Gal(b1-4)Glc6S
# Method in brief: as §1
# [16] = molecular target: Gal(b1-4)GlcNAc(b1-3)Gal(b1-4)GlcNAc(b1-2)[Gal(b1-4)GlcNAc(b1-3)Gal(b1-4)GlcNAc(b1-6)]Man(a1-6)[Gal(b1-4)GlcNAc(b1-3)Gal(b1-4)GlcNAc(b1-2)Man(a1-3)]Man(b1-4)GlcNAc(b1-4)GlcNAc
# Method in brief: as §1
# [17] = molecular target: Gal(b1-4)GlcNAc(b1-3)Gal(b1-4)GlcNAc(b1-3)Gal(b1-4)GlcNAc(b1-3)Gal(b1-4)GlcNAc(b1-2)Man(a1-3)[Gal(b1-4)GlcNAc(b1-3)Gal(b1-4)GlcNAc(b1-3)Gal(b1-4)GlcNAc(b1-3)Gal(b1-4)GlcNAc(b1-2)Man(a1-6)]Man(b1-4)GlcNAc(b1-4)[Fuc(a1-6)]GlcNAc
# Method in brief: as §1
# [18] = molecular target: Gal(b1-4)GlcNAc(b1-3)Gal(b1-4)GlcNAc(b1-3)GalNAc
# Method in brief: as §1
# [19] = molecular target: Gal(b1-4)GlcNAc(b1-6)Gal(b1-4)GlcNAc
# Method in brief: as §1
# [20] = molecular target: Gal3S(b1-3)[Fuc(a1-4)]GlcNAc
# Method in brief: as §1
# [21] = molecular target: Gal3S6S(b1-4)GlcNAc6S
# Method in brief: as §1
# [22] = molecular target: Gal6P(b1-4)GlcNAc
# Method in brief: as §1
# [23] = molecular target: Gal6S(b1-4)Glc6S
# Method in brief: as §1
# [24] = molecular target: GalNAc(b1-4)GlcNAc6S
# Method in brief: as §1
# [25] = molecular target: Glc(a1-4)Glc(a1-4)Glc(a1-4)Glc
# Method in brief: as §1
# [26] = molecular target: GlcNAc(b1-2)Gal(b1-3)GalNAc
# Method in brief: as §1
# [27] = molecular target: GlcNAc(b1-2)Man(a1-3)[GlcNAc(b1-2)Man(a1-6)]Man(b1-4)GlcNAc(b1-4)[Fuc(a1-6)]GlcNAc
# Method in brief: as §1
# [28] = molecular target: GlcNAc(b1-2)[GlcNAc(b1-6)]Man(a1-6)[GlcNAc(b1-2)Man(a1-3)]Man(b1-4)GlcNAc(b1-4)GlcNAc
# Method in brief: as §1
# [29] = molecular target: GlcNAc(b1-3)Gal(b1-4)GlcNAc(b1-3)Gal(b1-4)GlcNAc(b1-3)GalNAc
# Method in brief: as §1
# [30] = molecular target: GlcNAc(b1-3)[GlcNAc(b1-4)][GlcNAc(b1-6)]GlcNAc
# Method in brief: as §1
binder,measurement,setting,value
B1,glycan array binding signal (z-score),[1],-0.523
same,glycan array binding signal (z-score),[2],2.31
same,glycan array binding signal (z-score),[3],2.37
same,glycan array binding signal (z-score),[4],-0.546
same,glycan array binding signal (z-score),[5],-0.056
same,glycan array binding signal (z-score),[6],0.387
same,glycan array binding signal (z-score),[7],0.606
same,glycan array binding signal (z-score),[8],3.39
same,glycan array binding signal (z-score),[9],3.11
same,glycan array binding signal (z-score),[10],-0.395
same,glycan array binding signal (z-score),[11],0.178
same,glycan array binding signal (z-score),[12],5.29
same,glycan array binding signal (z-score),[13],-0.295
same,glycan array binding signal (z-score),[14],-0.368
same,glycan array binding signal (z-score),[15],-0.386
same,glycan array binding signal (z-score),[16],3.63
same,glycan array binding signal (z-score),[17],0.677
same,glycan array binding signal (z-score),[18],2.85
same,glycan array binding signal (z-score),[19],0.04
same,glycan array binding signal (z-score),[20],-0.07
same,glycan array binding signal (z-score),[21],2.4
same,glycan array binding signal (z-score),[22],-0.342
same,glycan array binding signal (z-score),[23],0.802
same,glycan array binding signal (z-score),[24],0.352
same,glycan array binding signal (z-score),[25],0.933
same,glycan array binding signal (z-score),[26],-0.097
same,glycan array binding signal (z-score),[27],-0.143
same,glycan array binding signal (z-score),[28],-0.46
same,glycan array binding signal (z-score),[29],-0.477
same,glycan array binding signal (z-score),[30],-0.34
